Here are results for 39 compounds from ChEMBL document CHEMBL1157539, “Thousands of chemical starting points for antimalarial lead identification” (Nature, 2010).

Molecules are shown by their SMILES.

The subject of one experiment is Plasmodium falciparum. The experiment is described as follows: GSK_TCMDC: Inhibition of Plasmodium falciparum Dd2 in whole red blood cells, using parasite LDH activity as an index of growth. Test compounds present at 2uM. The experiment is classed as functional.
As for `O=C(O)C(F)(F)F.O=[N+]([O-])c1cccc(CNCC2CCC(CNCc3cccc([N+](=O)[O-])c3)CC2)c1` (stereo not drawn), the Inhibition (commonly how much of the control response was suppressed) was 76%.

`COc1cc2ncnc(Nc3ccc(OCc4ccccc4Br)c(OC)c3)c2cc1OC.Cl` displayed an Inhibition of 62%.

With `Fc1ccc2[nH]c(-c3ccc(-c4ccc(CNCC5CCCO5)cc4)s3)nc2c1.O=C(O)C(F)(F)F` (stereo not drawn), the Inhibition came to 99%.

`Cc1ccc(Nc2ccnc3cc(-c4nccs4)ccc23)cc1C(O)c1ccccc1.Cl` (stereo not drawn) had an Inhibition of 83%.

In turn, `Cc1ccc(Nc2nc(C)cc(NC3CCCC3)n2)cc1` showed an Inhibition of 89%.

In the case of `O=c1cc(NCCCNC2CCCc3c2cc(Cl)c(Cl)c3Cl)[nH]c2ccccc12` (stereo not drawn), the Inhibition came to 64%.

For the compound `CCc1ccc(CN2CCC(NC(=O)c3ccc(-c4ccccc4F)s3)CC2)cc1.O=C(O)C(F)(F)F`, the Inhibition turned out to be 12%.

`COc1ccc2ncc(F)c(CCN3CC[C@H](NC(=O)c4ccc5c(n4)NC(=O)CS5)[C@H](O)C3)c2n1.Cl`: the Inhibition came out at 88%.

The compound `COc1ccc(OC(C)CNC(=O)c2cc([N+](=O)[O-])ccc2-c2ccc(OC)cc2)cc1` (stereo not drawn) yielded an Inhibition of 44%.

`CN1CCC(N(Cc2ccc(-c3ccc(C(F)(F)F)cc3)nc2)C(=O)Cn2c(CCc3cccc(F)c3F)cc(=O)c3ccccc32)CC1.O=C(O)C(O)C(O)C(=O)O` returned an Inhibition of 85%.

As for `CCOc1ccc(-c2nonc2NC(=O)c2ccco2)cc1OCC`, the Inhibition came out at 77%.

Turning to `CC(C)c1ccc(-c2noc(SCC(=O)N(C)c3ccc(F)cc3)n2)cc1`, the Inhibition is reported as 77%.

The compound `CCNc1cc(C(=O)N[C@@H](Cc2ccccc2)[C@H](O)CNCc2cccc(-n3ccnc3)c2)cc(N2CCCC2=O)c1.O=C(O)C(F)(F)F` came in with an Inhibition of 96%.

`CS(=O)(=O)NCCCNCc1ccc(-c2ccc(-c3nc4cc(F)ccc4[nH]3)cc2)cc1.O=C(O)C(F)(F)F`: the Inhibition stood at 97%.

Consider `CCC(CC(C)C(=O)O)=C(c1ccccc1)c1ccccc1` (stereo not drawn), for which the Inhibition was found to be 1%.

For `COCCN1CCC(N(Cc2ccc(-c3ccc(C(F)(F)F)cc3)cc2)C(=O)Cn2c(CCc3cccc(F)c3F)cc(=O)c3c2CCC3)CC1.O=C(O)C(O)C(O)C(=O)O`, the Inhibition came to 48%.

Compound `O=C(Nc1ccc([N+](=O)[O-])cc1O)Nc1ccccc1Oc1ccccc1` came in with an Inhibition of 1%.

The compound `CCc1cc2c(Sc3nc4ccccc4[nH]3)ncnc2s1` returned an Inhibition of 98%.

`O=C(Nc1cccc(CN2CCN(C(=O)c3ccccc3)CC2)c1)c1cccs1.O=C(O)C(F)(F)F`: the Inhibition stood at 97%.

As for `CC(=O)Oc1cc(OCc2ccccc2)c(OC(C)=O)c(OCc2ccccc2)c1`, the Inhibition was determined as 78%.

Consider `N#Cc1ccc(-c2ccc(C(=O)NCCCCN3CCC(c4ccncc4)CC3)cc2)cc1`, for which the Inhibition came to 16%.

With `CN(Cc1ccccc1)C1CCCN(c2cc(NC(=O)c3ccc(F)cc3)ccn2)C1.O=C(O)C(F)(F)F` (stereo not drawn), the Inhibition is listed as 95%.

In the case of `O=C(N[C@H]1CCN(Cc2ccc(OC3CCN(Cc4ccccc4)CC3)c(Cl)c2)C1)c1ccc(Cl)c(Cl)c1.O=C(O)C(F)(F)F`, the Inhibition is given as 11%.

As for `COc1ccc2nccc([C@@H](O)CN3CCC(NC(=O)c4cccc(-c5cc(C)no5)c4)CC3)c2c1`, the Inhibition is recorded as 89%.

Turning to `O=C(Nc1ccc(Cl)cc1)Nc1cccc(-c2cccc(-c3nc4cc(F)ccc4[nH]3)c2)c1`, the Inhibition turned out to be 84%.

`COc1ccc(OCCCN2CCN(CC(c3ccc(F)cc3)N3CCN(C(C)C)CC3)CC2)c2ccccc12.O=C(O)C(F)(F)F` (stereo not drawn) displayed an Inhibition of 32%.

With `CN(CC(=O)Nc1ccc(F)cc1)C(=O)c1ccc(-c2ccc(F)cc2)o1`, the Inhibition stood at 84%.

Compound `COc1ccc2[nH]c(/C=C/c3cccc4ccc(C)nc34)nc2c1` gave an Inhibition of 77%.

On to `CCN1CCN(c2cc(C)c3cc(NC(=O)c4cccc(OC)c4)ccc3n2)CC1`, for which the Inhibition came out at 15%.

In turn, `COc1cc2nc(NCC3CCCCC3)nc(NCc3ccccc3)c2cc1OC` had an Inhibition of 100%.

As to `CN(C)Cc1c(O)ccc2[nH]c(-c3ccc(OC(F)(F)F)cc3)nc12`, the Inhibition amounted to 97%.

For `C[C@@H](NC(=O)c1nn(-c2ccc(Cl)cc2)c(=O)c2ccccc12)C(C)(C)C`, the Inhibition is recorded as 20%.

On to `CC(=O)CC(=O)N1CCN(c2ccccc2)CC1`, for which the Inhibition was 0%.

As for `Cc1cc(=NN=Cc2ccccc2Cl)c2cc(F)ccc2[nH]1`, the Inhibition is 4%.

Take `O=C(Nc1cc(Cl)cc(Cl)c1)c1cc(Cl)c(=O)n(Cc2cccc(Cl)c2)c1`: the Inhibition worked out at 62%.

Compound `COc1cc2c(cc1OC)CN(CCCCNC(=O)c1ccc(NC(=O)c3cc(Cl)cc(Cl)c3)cc1)CC2` registered an Inhibition of 75%.

Compound `O=C(NC1CCN(Cc2cccc(C(F)(F)F)c2)CC1)c1ccc(-c2cccc(C(F)(F)F)c2)s1.O=C(O)C(F)(F)F` gave an Inhibition of 54%.

In the case of `CCN(CC)CCOc1c(Cl)cc(Cl)cc1CNCCCNc1cc(=O)c2ccccc2[nH]1`, the Inhibition came to 6%.

`COc1cccc(C(=O)Nc2ccc(Oc3ccc(Cl)cc3)cc2)c1` had an Inhibition of 0%.

For a further experiment, the system named is HepG2. The experiment is described as follows: GSK_TCMDC: Percent inhibition of human HepG2 cell line. Test compounds present at 10uM. It counts as functional.
As to `O=C(O)C(F)(F)F.O=[N+]([O-])c1cccc(CNCC2CCC(CNCc3cccc([N+](=O)[O-])c3)CC2)c1` (stereo not drawn), the Inhibition came out at 39%.

In turn, `COc1cc2ncnc(Nc3ccc(OCc4ccccc4Br)c(OC)c3)c2cc1OC.Cl` had an Inhibition of 11%.

With `Fc1ccc2[nH]c(-c3ccc(-c4ccc(CNCC5CCCO5)cc4)s3)nc2c1.O=C(O)C(F)(F)F` (stereo not drawn), the Inhibition stood at 30%.

In turn, `Cc1ccc(Nc2ccnc3cc(-c4nccs4)ccc23)cc1C(O)c1ccccc1.Cl` (stereo not drawn) gave an Inhibition of 23%.

`Cc1ccc(Nc2nc(C)cc(NC3CCCC3)n2)cc1` came in with an Inhibition of 33%.

Take `O=c1cc(NCCCNC2CCCc3c2cc(Cl)c(Cl)c3Cl)[nH]c2ccccc12` (stereo not drawn): the Inhibition is reported as 6%.

Compound `CCc1ccc(CN2CCC(NC(=O)c3ccc(-c4ccccc4F)s3)CC2)cc1.O=C(O)C(F)(F)F` displayed an Inhibition of 35%.

In turn, `COc1ccc2ncc(F)c(CCN3CC[C@H](NC(=O)c4ccc5c(n4)NC(=O)CS5)[C@H](O)C3)c2n1.Cl` showed an Inhibition of 20%.

For `COc1ccc(OC(C)CNC(=O)c2cc([N+](=O)[O-])ccc2-c2ccc(OC)cc2)cc1` (stereo not drawn), the Inhibition is on record as 18%.

Regarding `CN1CCC(N(Cc2ccc(-c3ccc(C(F)(F)F)cc3)nc2)C(=O)Cn2c(CCc3cccc(F)c3F)cc(=O)c3ccccc32)CC1.O=C(O)C(O)C(O)C(=O)O`, the Inhibition was 60%.

The compound `CCOc1ccc(-c2nonc2NC(=O)c2ccco2)cc1OCC` gave an Inhibition of 3%.

In the case of `CC(C)c1ccc(-c2noc(SCC(=O)N(C)c3ccc(F)cc3)n2)cc1`, the Inhibition turned out to be 7%.

Compound `CCNc1cc(C(=O)N[C@@H](Cc2ccccc2)[C@H](O)CNCc2cccc(-n3ccnc3)c2)cc(N2CCCC2=O)c1.O=C(O)C(F)(F)F` displayed an Inhibition of 1%.

With `CS(=O)(=O)NCCCNCc1ccc(-c2ccc(-c3nc4cc(F)ccc4[nH]3)cc2)cc1.O=C(O)C(F)(F)F`, the Inhibition is reported as 17%.

On to `CCC(CC(C)C(=O)O)=C(c1ccccc1)c1ccccc1` (stereo not drawn), for which the Inhibition stood at 12%.

As for `COCCN1CCC(N(Cc2ccc(-c3ccc(C(F)(F)F)cc3)cc2)C(=O)Cn2c(CCc3cccc(F)c3F)cc(=O)c3c2CCC3)CC1.O=C(O)C(O)C(O)C(=O)O`, the Inhibition was found to be 31%.

On to `O=C(Nc1ccc([N+](=O)[O-])cc1O)Nc1ccccc1Oc1ccccc1`, for which the Inhibition came out at 45%.

Take `CCc1cc2c(Sc3nc4ccccc4[nH]3)ncnc2s1`: the Inhibition is recorded as 6%.

The compound `O=C(Nc1cccc(CN2CCN(C(=O)c3ccccc3)CC2)c1)c1cccs1.O=C(O)C(F)(F)F` gave an Inhibition of 15%.

The compound `CC(=O)Oc1cc(OCc2ccccc2)c(OC(C)=O)c(OCc2ccccc2)c1` registered an Inhibition of 11%.

`N#Cc1ccc(-c2ccc(C(=O)NCCCCN3CCC(c4ccncc4)CC3)cc2)cc1` came in with an Inhibition of 34%.

Take `CN(Cc1ccccc1)C1CCCN(c2cc(NC(=O)c3ccc(F)cc3)ccn2)C1.O=C(O)C(F)(F)F` (stereo not drawn): the Inhibition is recorded as 7%.

The compound `O=C(N[C@H]1CCN(Cc2ccc(OC3CCN(Cc4ccccc4)CC3)c(Cl)c2)C1)c1ccc(Cl)c(Cl)c1.O=C(O)C(F)(F)F` showed an Inhibition of 59%.

With `COc1ccc2nccc([C@@H](O)CN3CCC(NC(=O)c4cccc(-c5cc(C)no5)c4)CC3)c2c1`, the Inhibition is on record as 19%.

For the compound `O=C(Nc1ccc(Cl)cc1)Nc1cccc(-c2cccc(-c3nc4cc(F)ccc4[nH]3)c2)c1`, the Inhibition is recorded as 79%.

In turn, `COc1ccc(OCCCN2CCN(CC(c3ccc(F)cc3)N3CCN(C(C)C)CC3)CC2)c2ccccc12.O=C(O)C(F)(F)F` (stereo not drawn) displayed an Inhibition of 30%.

`CN(CC(=O)Nc1ccc(F)cc1)C(=O)c1ccc(-c2ccc(F)cc2)o1` showed an Inhibition of 3%.

`COc1ccc2[nH]c(/C=C/c3cccc4ccc(C)nc34)nc2c1` registered an Inhibition of 25%.

For the compound `CCN1CCN(c2cc(C)c3cc(NC(=O)c4cccc(OC)c4)ccc3n2)CC1`, the Inhibition stood at 5%.

With `COc1cc2nc(NCC3CCCCC3)nc(NCc3ccccc3)c2cc1OC`, the Inhibition was found to be 18%.

In turn, `CN(C)Cc1c(O)ccc2[nH]c(-c3ccc(OC(F)(F)F)cc3)nc12` yielded an Inhibition of 24%.

The compound `C[C@@H](NC(=O)c1nn(-c2ccc(Cl)cc2)c(=O)c2ccccc12)C(C)(C)C` registered an Inhibition of 7%.

With `CC(=O)CC(=O)N1CCN(c2ccccc2)CC1`, the Inhibition is given as 54%.

Compound `Cc1cc(=NN=Cc2ccccc2Cl)c2cc(F)ccc2[nH]1` registered an Inhibition of 5%.

Consider `O=C(Nc1cc(Cl)cc(Cl)c1)c1cc(Cl)c(=O)n(Cc2cccc(Cl)c2)c1`, for which the Inhibition worked out at 8%.

The compound `COc1cc2c(cc1OC)CN(CCCCNC(=O)c1ccc(NC(=O)c3cc(Cl)cc(Cl)c3)cc1)CC2` yielded an Inhibition of 19%.

`O=C(NC1CCN(Cc2cccc(C(F)(F)F)c2)CC1)c1ccc(-c2cccc(C(F)(F)F)c2)s1.O=C(O)C(F)(F)F` showed an Inhibition of 36%.

`CCN(CC)CCOc1c(Cl)cc(Cl)cc1CNCCCNc1cc(=O)c2ccccc2[nH]1` showed an Inhibition of 11%.

Regarding `COc1cccc(C(=O)Nc2ccc(Oc3ccc(Cl)cc3)cc2)c1`, the Inhibition is 33%.
